In the supplement of paper PMC7411640:
Structures can show the parent of a compound that is named as a salt.

Tested on: MDA-MB-468
Test: phospho-S6 immunofluorescence (DAPI-normalised), per-plate z-score; higher = higher phospho-S6 signal (less pathway suppression)
Conditions: 24 h
Method: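 GPCR-targeted compound library (MedChemExpress HY-L006) tested on MDA-MB-468 PTEN-null TNBC cells in 384-well plates at 0.1, 1 or 10 uM, combined with vehicle, GDC0941 450 nM or lapatinib 1 uM, for 24 h. Phospho-S6 (S240/244) immunofluorescence normalised to DAPI and expressed as a per-plate z-score; values are the mean of biological triplicates.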

Structure (SMILES) | phospho-S6 immunofluorescence (z-score) (co-treatment: GDC0941 450 nM) | phospho-S6 immunofluorescence (z-score) (co-treatment: lapatinib 1 uM) | phospho-S6 immunofluorescence (z-score) (co-treatment: vehicle)
C[C@H](NC(=O)c1c(C(F)F)nn(C)c1Oc1cccc(C(F)(F)F)c1)c1ccc(C(=O)O)cc1 (compound 10 µM) | 0.32 | 0.46 | -0.56
CC1(C)C(=O)N(CCN2CCC(C(=O)c3ccc(F)cc3)CC2)c2ccccc21 (compound 10 µM) | -0.29 | -0.77 | 0.28
Cc1nccn1CC1CCc2c(c3ccccc3n2C)C1=O (stereo unspecified) [Ondansetron (hydrochloride dihydrate)] (compound 10 µM) | 0.11 | -0.58 | 0.16
CC(=O)OCC(=O)[C@@]1(O)CC[C@H]2[C@@H]3CCC4=CC(=O)CC[C@]4(C)[C@H]3C(=O)C[C@@]21C [Cortisone (acetate)] (compound 10 µM) | 0.51 | 1.06 | 0.93
CN(C)CCc1c[nH]c2ccc(CS(=O)(=O)N3CCCC3)cc12 [Almotriptan (malate)] (compound 10 µM) | 0.95 | 0.57 | 0.38
Cc1ccc(/C(=C\CN2CCCC2)c2cccc(/C=C/C(=O)O)n2)cc1 [Acrivastine] (compound 10 µM) | 0.27 | 0.6 | 0.62
OCCOCCN1CCN(C2=Nc3ccccc3Sc3ccccc32)CC1 [Quetiapine] (compound 10 µM) | 0.95 | -0.32 | 0.64
CC(C)(C)NCC(O)c1cc(O)cc(O)c1 (stereo unspecified) [Terbutaline (sulfate)] (compound 10 µM) | 0.52 | 1.51 | 1.44
Cc1sc(C)c(C(=O)NC2(c3ccc(C(=O)O)cc3)CC2)c1Cc1ccc(C(F)(F)F)cc1 (compound 10 µM) | -1.42 | -0.58 | 0.73
Cn1c(=O)c2c(ncn2CC(=O)O)n(C)c1=O [Acefylline] (compound 10 µM) | 0.4 | 0.37 | -0.98
O=c1cc(CN2CCOCC2)occ1OCCCCCSc1ccnc2cc(C(F)(F)F)ccc12 (compound 10 µM) | -2.93 | -3.04 | -3.82
Cc1ccc2c(c1CCC(=O)O)CC[C@@H](NS(=O)(=O)c1ccc(Cl)cc1)C2 [Terutroban] (compound 10 µM) | -0.9 | 0.55 | -0.1
c1ccc2c(c1)OCC(CN1CCCCC1)O2 (stereo unspecified) [Piperoxan (hydrochloride)] (compound 10 µM) | 0.28 | 0.61 | 0.8
CCC(=O)O[C@]1(C(=O)CCl)[C@@H](C)C[C@H]2[C@@H]3CCC4=CC(=O)C=C[C@]4(C)[C@@]3(F)[C@@H](O)C[C@@]21C [Clobetasol propionate] (compound 10 µM) | -0.19 | -0.09 | 0.7
CC(C)OC(=O)CCC/C=C\C[C@@H]1[C@@H](CC[C@@H](O)CCc2ccccc2)[C@H](O)C[C@@H]1O [Latanoprost] (compound 10 µM) | 0.61 | -0.08 | -0.18
C[C@@H](O[C@H]1OCCN(Cc2n[nH]c(=O)[nH]2)[C@H]1c1ccc(F)cc1)c1cc(C(F)(F)F)cc(C(F)(F)F)c1 [Aprepitant] (compound 10 µM) | -1.22 | -1.02 | 0.64
CC(NCCc1ccc(O)cc1)C(O)c1ccc(O)cc1 (stereo unspecified) [Ritodrine (hydrochloride)] (compound 10 µM) | -0.01 | 1.26 | 0.06
O=c1cc(C(Cl)(Cl)Cl)oc2ccc(Cl)cc12 (compound 10 µM) | 0.54 | -0.11 | 0.44
COc1cc2c(cc1OC)-c1cc3ccc4c(c3c[n+]1CC2)OCO4 [Epiberberine (chloride)] (compound 10 µM) | -0.39 | 0.22 | 1.66
CCc1nn(CCCN2CCN(c3cccc(Cl)c3)CC2)c(=O)n1CCOc1ccccc1 [Nefazodone (hydrochloride)] (compound 10 µM) | -4.37 | -2.37 | -1.26
O=C1Cc2cc(CCN3CCN(c4nsc5ccccc45)CC3)c(Cl)cc2N1 [Ziprasidone (hydrochloride monohydrate)] (compound 10 µM) | -5.1 | -9.79 | -5.97
COc1cc2c(cc1OC)CC(=O)N(CCCN(C)C[C@H]1Cc3cc(OC)c(OC)cc31)CC2 [Ivabradine (hydrochloride)] (compound 10 µM) | -0.44 | -0.13 | -0.38
Nc1nccc(/C=C/c2ccccc2)n1 (compound 10 µM) | -1.32 | -0.81 | 0.3
N=C(N)NC(=O)Cc1c(Cl)cccc1Cl [Guanfacine (hydrochloride)] (compound 10 µM) | 0.64 | 0.23 | 0.38
Cc1ccc(F)cc1C(=O)Nc1ccc(C(=O)N2Cc3cccn3Cc3ccccc32)c(Cl)c1 [Lixivaptan] (compound 10 µM) | -2.79 | -0.79 | 0.62
CN1CCN(CC(=O)N2c3ccccc3C(=O)Nc3cccnc32)CC1 [Pirenzepine (dihydrochloride)] (compound 10 µM) | 1.51 | 1.09 | 0.23

Structure (SMILES) | phospho-S6 immunofluorescence (z-score) (co-treatment: GDC0941 450 nM) | phospho-S6 immunofluorescence (z-score) (co-treatment: lapatinib 1 uM) | phospho-S6 immunofluorescence (z-score) (co-treatment: vehicle)
CCn1c2ccccc2c2cc(Nc3ccnc(NCCCN4CCOCC4)n3)ccc21 (compound 10 µM) | -3.59 | -8.74 | -10.3
O=c1ccccn1CC1(O)CCN(Cc2ccccc2)CC1 (compound 10 µM) | 0.52 | -0.19 | 0.48
O=C(Nc1ccccc1)C12CC1C(=NO)c1ccccc1O2 (stereo unspecified) (compound 10 µM) | -0.19 | -0.81 | 0.75
CCCSc1nc(N[C@@H]2C[C@H]2c2ccc(F)c(F)c2)c2nnn([C@@H]3C[C@H](OCCO)[C@@H](O)[C@H]3O)c2n1 [Ticagrelor] (compound 10 µM) | -1.29 | 0.02 | 1.13
O=C1CCc2ccc(OCCCCN3CCN(c4cccc(Cl)c4Cl)CC3)cc2N1 [Aripiprazole] (compound 10 µM) | -3.14 | -5.16 | -3.2
CC[C@H](NC(=O)c1c(O)c(-c2ccccc2)nc2ccccc12)c1ccccc1 [Talnetant] (compound 10 µM) | 0.6 | 0.47 | 0.13
CCCCc1nc(Cl)c(CO)n1Cc1ccc(-c2ccccc2-c2nnn[nH]2)cc1 [Losartan (potassium)] (compound 10 µM) | 0.74 | 0.83 | 0.81
COc1cc2nc(N3CCN(C(=O)C4COc5ccccc5O4)CC3)nc(N)c2cc1OC (stereo unspecified) [Doxazosin (mesylate)] (compound 10 µM) | -3.46 | -7.7 | -8.17
C[N+]1(C)CCC(OC(=O)C(O)(c2ccccc2)C2CCCC2)C1 (stereo unspecified) [Glycopyrrolate] (compound 10 µM) | 0.59 | 0.25 | 1.14
COc1ccccc1OCCNCC(O)COc1cccc2[nH]c3ccccc3c12 (stereo unspecified) [Carvedilol] (compound 10 µM) | -4.07 | -4.63 | -3.59
O=c1[nH]c2ccccc2n1CCN1CCN(c2cccc(C(F)(F)F)c2)CC1 [Flibanserin] (compound 10 µM) | -0.19 | -0.04 | 0.48
C[N+]1(C)[C@@H]2C[C@@H](OC(=O)C(O)(c3cccs3)c3cccs3)C[C@H]1[C@@H]1O[C@@H]12 [Tiotropium (Bromide)] (compound 10 µM) | -0.58 | 0.42 | -0.69
Cc1c(C(=O)NN2CCCCC2)nn(-c2ccc(Cl)cc2Cl)c1-c1ccc(I)cc1 (compound 10 µM) | -1.91 | -1.68 | -2.82
Cc1cc2c(cc1CC(=O)c1sccc1S(=O)(=O)Nc1onc(C)c1Cl)OCO2 [Sitaxsentan (sodium)] (compound 10 µM) | 0.35 | 0.35 | 0.45
COc1cc(N)c(Cl)cc1C(=O)NC1CCN(CCCOc2ccc(F)cc2)CC1OC (stereo unspecified) [Cisapride] (compound 10 µM) | -1.02 | -1.88 | -0.58
C[C@@H](NCCCc1cccc(C(F)(F)F)c1)c1cccc2ccccc12 [Cinacalcet (hydrochloride)] (compound 10 µM) | -5.88 | -11.2 | -9.18
CC(C)(C)NCC(O)COc1cccc2c1CCC(=O)N2 (stereo unspecified) [Carteolol (hydrochloride)] (compound 10 µM) | 0.64 | 0.45 | -0.38
CN1[C@@H]2CC[C@H]1C[C@@H](OC(c1ccccc1)c1ccccc1)C2 [Benztropine (mesylate)] (compound 10 µM) | 1.67 | -1.69 | 0.29
C[C@H](NC(=O)C(C)(C)Oc1ccc(C(F)(F)F)cn1)[C@@H](Cc1ccc(Cl)cc1)c1cccc(C#N)c1 [Taranabant] (compound 10 µM) | -4.19 | -2.35 | -2.4
Cc1nn(C)c2c1C(c1ccc(C(F)(F)F)cc1)C(C#N)=C(N)O2 (stereo unspecified) (compound 10 µM) | -1.17 | 2.28 | 2.57
N[C@@H](CCC(=O)O)C(=O)[O-].[Na+] [L-Glutamic acid monosodium salt] (compound 10 µM) | 0.12 | -0.6 | -0.39
CN1CCc2c(c3ccccc3n2Cc2ccccc2)C1 [Mebhydrolin (napadisylate)] (compound 10 µM) | -0.29 | -1.06 | 0.64
CC1CCN(CC[C@H]2CCCN2S(=O)(=O)c2cccc(O)c2)CC1 (compound 10 µM) | 0.86 | 0.2 | 0.48
CC(C)c1noc(N2CCC(COc3ccc(-c4ccc(S(C)(=O)=O)cc4)nc3)CC2)n1 (compound 10 µM) | -2.9 | -4.91 | -6.22
Cc1nc2ccc(NC(=O)Nc3ccnc4cccnc34)cc2o1 (compound 10 µM) | 0.6 | -1.8 | 0.79
O=C(O[C@H]1CN2CCC1CC2)N1CCc2ccccc2[C@@H]1c1ccccc1 [Solifenacin (hydrochloride)] (compound 10 µM) | 0.75 | 1.12 | -1.36
